# Source: PubChem
# Rows were chosen to be rich in hits. Some 3.6% of all compounds tested hit in one or more screens of this group.
# mHTT-CaM PPI inh: disrupts binding of mutant huntingtin to calmodulin; actives 3.6% (n = 190,000); AlphaScreen His-mHTT/GST-CaM binding, luminescence; inhibition, % at 15 µM; P42858
# Pf apPOL inh: Pf-apPOL DNA polymerase inhibition; actives 0.25% (n = 210,000); inhibition, % at 10 µM; AID 1794808; Recombinant Pf-apPOL, molecular beacon fluorescence, 1.5 h
# Hits are given with their value; 0 = inactive; - = not tested or not shown; + = active, no number. No stated cut-off is given here; in the data, active means inhibition above about 50%; inactive means the rest.
SMILES,mHTT-CaM PPI inh,Pf apPOL inh
CC1(C)C(C=C(Cl)Cl)C1C(=O)Nc1ccc([N+](=O)[O-])cc1 (stereo not drawn),99.0,0
Cc1cccc(NC(c2ccccc2)c2ccc3ccc(C)nc3c2O)n1 (stereo not drawn),77,0
CCN(CC)Cc1c(O)ccc2c1OC(=Cc1cccnc1)C2=O,0,0
COc1ccc(C2=NN(C(=O)CN3CCOCC3)C(c3ccccc3Cl)C2)cc1 (stereo not drawn),0,0
O=C(C1=CN(c2ccccc2)c2cc(F)ccc2S1(=O)=O)N1CCCCC1,0,0
COc1ccccc1NC1=CC(=NS(=O)(=O)c2ccc(F)cc2)c2ccccc2C1=O,94,0
O=C(Nc1ccc(-c2cc3ccccc3oc2=O)cc1)c1cc([N+](=O)[O-])ccc1Cl,0,0
Cc1ccccc1-c1noc(C2CCCN2C(=O)NCCc2ccccc2)n1 (stereo not drawn),0,0
CCCn1c(C(C)NCC)nc2ccccc2c1=O (stereo not drawn),0,0
CCN(CC)Cc1c(O)ccc2c(=O)c(-c3ccc(Br)cc3)coc12,0,0
CCOc1nn(CC)cc1C(=O)N1CCN(c2cccc(Cl)c2)CC1,91,0
COc1cc(C(=O)Nc2ccc(NC(=O)c3ccccc3)cc2)cc(OC)c1OC,0,0
COc1ccc(N=C2C(=O)Nc3ccc(Br)cc32)cc1,0,0
O=C1NC(c2ccc(O)cc2)Nc2sc3c(c21)CCCC3 (stereo not drawn),57,0
Cc1cccc(N2CCN(Cc3ccc(-c4ccccc4[N+](=O)[O-])o3)CC2)c1C,59,0
CCCn1c(C(=O)N2CCN(C(C)=O)CC2)cc2sc(Br)cc21,54,0
CC1=C(C(=O)Nc2ccccc2)C(c2ccc3c(c2)OCO3)n2nnnc2N1 (stereo not drawn),0,0
COc1ccc(CN2C(=O)CC(C(=O)O)SC2=Nc2ccc(Cl)cc2)cc1 (stereo not drawn),0,52
CCN(CC)c1nc(C)nc2sc(C(=O)Nc3ccc(C)c(F)c3)c(C)c12,0,0
COc1ccc2c(c1)OC(=Cc1ccc(OC)c(OC)c1OC)C2=O,0,0
O=C(Nc1cccc(F)c1)c1cc(S(=O)(=O)NCc2ccc(F)cc2)ccc1F,0,0
COC(=O)C=C(Nc1ccc(Cl)c(Cl)c1)C(=O)OC,-,0
O=C(Nc1nnc(-c2ccc(F)cc2)o1)c1ccc(S(=O)(=O)N2CCc3ccccc3C2)cc1,0,0
CCN(CCCNC(=O)Cc1cn(C)c2ccccc12)c1cccc(C)c1,71.0,0
COc1ccc(NC(=O)C2CC(=O)N(CCc3c[nH]c4ccc(Cl)cc34)C2)c(OC)c1 (stereo not drawn),77,0
SMILES,mHTT-CaM PPI inh,Pf apPOL inh
CCSc1ccccc1C(=O)Nc1ccccc1-c1nc2ccccc2[nH]1,61,0
Cc1ccc(-n2nnnc2CNS(=O)(=O)c2ccc(F)cc2F)cc1,0,0
CCSc1c(C(C)C)cnc2c1c(=O)n(C)c(=O)n2C,0,0
CCCC(=O)N1CCCC(c2ccnc(Nc3ccc(F)cc3)n2)C1 (stereo not drawn),0,0
CNC(=O)N1CCC2(CC1)Nc1cc(F)ccc1-n1cccc12,0,0
O=C(Cn1cnc2c(-c3ccccc3)csc2c1=O)Nc1cccc(F)c1,0,0
CCOC(=O)NN=C(C)C(C)=NNC(=O)OCC,-,0
O=C(CCC(=O)N1CC2CCCN2c2ccccc21)NCCc1ccccc1Cl (stereo not drawn),53,0
Clc1ncnc2nc3n(c12)CCC3,0,-
Cc1ccc(-c2c(C(=O)NCCN3CCN(c4ccccc4)CC3)oc(=O)c3ccccc23)cc1,54,0
N#CC1=C(N)Oc2oc3ccccc3c(=O)c2C1c1cc(F)ccc1Br (stereo not drawn),0,0
O=C(CC12CC3CC(C1)CC(c1ccccc1)(C3)C2)NC1=NCCS1,0,0
Cn1cnnc1SCCNC(=O)c1csc(-c2cc3ccccc3n2C)n1,0,0
CC(=O)c1c(-c2ccccc2)c2cc([N+](=O)[O-])ccc2n1C,0,0
COc1cc(C(CCN2CCOCC2)c2c(OC)cc(OC)c3c2OC(=O)CC3c2ccc(N(C)C)cc2)cc(OC)c1OC (stereo not drawn),74,0
CCOc1cc(C2C(=C(O)c3ccc(F)cc3)C(=O)C(=O)N2c2nncs2)ccc1O (stereo not drawn),0,0
O=C(Cc1ccccc1)Nc1cc(-c2nc3ncccc3o2)ccc1Cl,0,0
CCOC1=NN(c2ccc([N+](=O)[O-])cc2)C(=O)/C1=C\c1ccccc1C(F)(F)F,62.0,0
COc1ccc(OC)c(/C=C/c2ccc3cccc(O)c3n2)c1,0,0
COc1ccccc1N1CCN(C(=O)c2sc3cccc(F)c3c2OC)CC1,78,0
Cc1ccc(-n2nnnc2SCC(=O)Nc2nn(-c3ccccc3)nc2C(N)=O)cc1Cl,0,0
Nc1ccccc1N=Cc1cc(Br)cc(Cl)c1O,66,0
O=C(Nc1ccccc1C(=O)NC1CCCCC1)c1ccc(F)cc1,0,0
O=C(c1ccccc1)N1CCN(c2ccc(NC(=O)C(Cl)(Cl)Cl)cc2Cl)CC1,0,0
Cc1ccc(C2=NN(C(=O)CN3CCOCC3)C(c3ccc(Cl)cc3)C2)cc1C (stereo not drawn),0,0
SMILES,mHTT-CaM PPI inh,Pf apPOL inh
c1ccc(N2N=C3N(c4ccccc4)C2N3c2ccccc2)cc1,77.0,-
CCOc1cc(CNC(=O)c2ccc3c(c2)nc2n3CCCC2)ccc1OC,0,0
COc1cc(Cl)cc(/C=C2\C(=O)NN(c3cccc(Cl)c3)C2=O)c1O,58.0,0
Cc1c(CC(Cl)(Cl)Cl)c2c(n1-c1ccc([N+](=O)[O-])cc1)CCCC2=O,73,0
COc1cc(C(=O)Nc2nc(-c3ccc(Cl)cc3)cs2)cc(OC)c1OC,0,0
O=C(c1ccoc1)N1CCC(OCc2nc(-c3ccncc3)no2)CC1,0,0
COc1cc(/C=C2\NC(=O)NC2=O)ccc1OC(C)C,0,0
COc1ccc([N+](=O)[O-])cc1/C=C1\SC(=O)N(c2ccccc2)C1=O,0,0
COc1cccc(N2CCN(C(C)C(=O)Nc3cccc(Cl)c3)CC2)c1 (stereo not drawn),0,0
COc1cccc(C=C2Oc3cc(OCC(=O)OC(C)(C)C)ccc3C2=O)c1,0,0
Cc1cccc(NC(=O)N2CCC3(CC2)Nc2cc(F)ccc2-n2cccc23)c1,55,0
O=S(=O)(c1ccccc1)c1nc(-c2ccccc2)oc1N1CCOCC1,0,0
COc1ccccc1N1CCN2c3ccccc3CC(C(=O)NC3CC3)C2C1 (stereo not drawn),0,0
CC1(C)OC(=O)C(=CNc2ccc(Cl)cc2C(F)(F)F)C(=O)O1,0,0
Cc1ccc(C(=O)NC2(c3nc(C4CC4)no3)CCCCC2)cc1C,0,0
O=C(Nc1ccc(F)cc1)c1ccc(C(=O)Nc2ccc(F)cc2)cc1,0,0
Cn1nc(-c2nc(-c3cccc(F)c3)no2)c2c1CCN(C(=O)c1cccs1)C2,61,0
O=C(NCc1ccsc1)c1cc(-c2ccccc2)on1,0,0
CCOC(=O)N1CCN(C(=O)CN(c2ccccc2Cl)S(=O)(=O)c2ccccc2)CC1,0,0
O=C(Nc1ccccc1)c1ccc(N2CCC(NCc3cccc(O)c3)C2)nc1 (stereo not drawn),0,0
COc1ccccc1C(=O)O/N=C1\C=C(C(C)C)C(=O)C=C1C,+,0
CCn1cnc2cc(NCc3ccc(N(C)C)cc3)ccc21,0,0
CC1(C)Cc2c(c(N3CCOCC3)nc3sc4c(NN)nnnc4c23)CO1,0,-
Cc1ccc2[nH]cc(CCN3CC(C(=O)Nc4nncs4)CC3=O)c2c1 (stereo not drawn),0,0
Oc1cc(O)c2ncccc2c1,100,0
